Data published in the supplement of paper PMC6555819.

How the values were obtained:
Assay in all cases: PBM binding z-score (relative to random genomic background probes); higher = stronger binding; sequences stand for … in GC…GCGATTGACAGCGTAGAATGAAGG
[1] = test system: FXR:RXRa (NR concentration 270 nM, RXRa partner concentration 90 nM)
Method in brief: (§1)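 Binding z-scores were set against random background probes. The data came from custom Agilent 4×180K protein-binding microarrays carrying double-stranded probes with 34-nt variable regions, incubated 1 h with ligand-free nuclear receptor dimers. Partner-specific antibodies detected binding, and scanned fluorescence was regression-normalized.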

[2] = test system: LXRa:RXRa (NR concentration 270 nM, RXRa partner concentration 90 nM)
Method in brief: as §1

[3] = test system: LXRa homodimer (NR concentration 270 nM)
Method in brief: as §1

[4] = test system: LXRb:RXRa (NR concentration 270 nM, RXRa partner concentration 90 nM)
Method in brief: as §1

[5] = test system: LXRb homodimer (NR concentration 270 nM)
Method in brief: as §1

[6] = test system: PPARa:RXRa (NR concentration 270 nM, RXRa partner concentration 90 nM)
Method in brief: as §1

[7] = test system: PPARg:RXRa (NR concentration 180 nM, RXRa partner concentration 90 nM)
Method in brief: as §1

[8] = test system: PPARg:RXRa 270nM:90nM, anti-RXR (NR concentration 270 nM, RXRa partner concentration 90 nM)
Method in brief: as §1

[9] = test system: PPARg:RXRa 30nM:10nM, anti-RXR (NR concentration 30 nM, RXRa partner concentration 10 nM)
Method in brief: as §1

[10] = test system: PPARg:RXRa 90nM:30nM, anti-RXR (NR concentration 90 nM, RXRa partner concentration 30 nM)
Method in brief: as §1

[11] = test system: PPARg:RXRa DBDmut IVT, anti-RXR (DBD mutation: RXRa K156A/R161A, NR concentration 270 nM, RXRa partner concentration 90 nM)
Method in brief: as §1

[12] = test system: PPARg:RXRa IVT, anti-PPARg (NR concentration 270 nM, RXRa partner concentration 90 nM)
Method in brief: as §1

[13] = test system: PPARg DBDmut IVT, anti-PPARg (DBD mutation: PPARg1 K132A/R137A, NR concentration 270 nM)
Method in brief: as §1

[14] = test system: PPARg homodimer (NR concentration 180 nM)
Method in brief: as §1

[15] = test system: PXR:RXRa (NR concentration 270 nM, RXRa partner concentration 90 nM)
Method in brief: as §1

[16] = test system: PXR homodimer (NR concentration 270 nM)
Method in brief: as §1

[17] = test system: RARa:RXR (NR concentration 270 nM, RXRa partner concentration 90 nM)
Method in brief: as §1

[18] = test system: RARa homodimer (NR concentration 270 nM)
Method in brief: as §1

[19] = test system: RARb:RXRa (NR concentration 270 nM, RXRa partner concentration 90 nM)
Method in brief: as §1

Sequence	PBM binding z-score [1]	PBM binding z-score [2]	PBM binding z-score [3]	PBM binding z-score [4]	PBM binding z-score [5]	PBM binding z-score [6]	PBM binding z-score [7]	PBM binding z-score [8]	PBM binding z-score [9]	PBM binding z-score [10]	PBM binding z-score [11]	PBM binding z-score [12]	PBM binding z-score [13]	PBM binding z-score [14]	PBM binding z-score [15]	PBM binding z-score [16]	PBM binding z-score [17]	PBM binding z-score [18]	PBM binding z-score [19]
ATATGTAGGTTACGGTCATTCAGAAAGTAGGGAA	2.04	2.49	1.64	1.74	1.02	4.35	7.06	5.67	3.24	5.02	7.69	8.18	1.83	2.04	0.971	0.516	1.47	0.836	2.89
ATATGTAGGTAAGGGTCATTCAGAAAGTAGGGAA	4.33	4.17	1.56	4.24	1.45	5.52	7.89	6.82	4.58	6.85	5.88	6.35	2.93	3.52	3.78	1.25	4.55	2.02	3.61
ATATGTAGGTTAGGGACATTCAGAAAGTAGGGAA	0.703	0.638	0.29	0.442	0.526	2.39	3.98	2.82	1.2	2.33	6.18	5.89	1.59	0.688	0.115	0.777	0.618	1.69	1.04
ATATGTAGCTTAGGGTCATTCAGAAAGTAGGGAA	4.3	4.47	1.67	4.49	1.7	4.7	2.42	3.28	1.35	2.4	0.587	2.1	1.21	1.78	4.04	0.915	4.2	1.36	3.24
CGAACTATGTCAAAGGACAGTGAAAGGCGACGTA	0.0509	0.00479	-0.268	-0.115	-0.346	2.68	5.1	5.42	4.42	5.74	3.02	3.26	0.207	0.527	-0.558	-0.587	-0.379	-0.181	1.45
ATATGTAGGTTAGTGTCATTCAGAAAGTAGGGAA	1	1.03	0.483	1.41	0.974	3.21	4.15	3.57	1.5	2.8	6.62	6.21	2.47	1.86	1.09	0.763	1.32	2.19	1.4
ATATGTAGGTTAGGGTGATTCAGAAAGTAGGGAA	1.37	1.32	0.569	1.83	1.47	3.62	5.4	4.45	2.06	3.62	6.7	6.39	1.41	2.93	1.04	1.31	1.3	1.25	1.38
CGAACTAGGTCACCTGGACAGTGAAGAGGTTGGA	3.92	2.38	0.0453	1.79	-0.443	5	8.13	6.5	4.2	5.86	8.17	8.6	-0.299	1.42	1.46	0.15	2.53	-0.115	4.05
CGGACTAGGTCAAAGGACAGTGAAAGGCGACGTA	3.87	2.49	-0.041	1.67	-0.542	4.93	10.2	8.4	8.49	9.55	7.7	7.9	0.294	1.67	1.11	-0.218	2.41	0.208	3.69
CGAACTAGGTCACCAGGACAGTGGAGAGGTTGGA	4.02	2.46	0.169	1.58	-0.484	5.13	8.7	7.06	4.41	6.57	8.2	8.98	4.11	2.37	1.37	-0.106	2.81	0.103	4.39
CGAACTAGGTCACCAGGACAGGGAAGAGGTTGGA	4.04	2.49	-0.0204	1.64	-0.262	5.11	8.73	6.89	4.68	6.72	8.23	8.76	5.57	4.22	1.22	0.127	2.58	0.696	4.13
CGATCTAGGTCAAAGGACAGTGAAAGGCGACGTA	4	2.77	-0.0244	1.53	-0.237	5.27	10.3	8.3	8.39	9.24	7.67	8.1	1.86	2.2	0.913	-0.421	2.13	0.262	3.79
ATATGTAGGTTAGAGTCATTCAGAAAGTAGGGAA	0.573	1.04	0.277	1.02	0.605	2.75	4.27	4.03	1.69	3.08	6.33	6.41	1.55	1.2	0.349	0.624	0.989	1.78	1.02
CGAACTAGTTCACCAGGACAGTGAAGAGGTTGGA	0.244	0.23	-0.131	-0.137	-0.531	0.836	0.543	0.354	-0.289	-0.0706	1.56	1.11	0.126	-0.235	0.423	0.241	0.0691	-0.106	1.7
ATATGTATGTTAGGGTCATTCAGAAAGTAGGGAA	4.58	3.8	1.34	4.19	1.46	4.84	4.3	3.99	1.85	3.4	2.61	3.27	2.23	2.64	4.24	1.37	4.82	1.45	3.15
CGAACTAGGTCACCAGGGCAGTGAAGAGGTTGGA	3.67	2.48	0.0109	1.52	-0.639	5.2	8.69	6.86	4.52	6.42	8.17	8.88	0.642	1.95	1.7	-0.014	2.53	0.458	4.22
CGAACTAGGTTACCAGGACAGTGAAGAGGTTGGA	-0.174	-0.0635	-0.296	-0.238	-0.499	2.53	3.94	3.65	0.924	2.52	6.94	6.73	2.08	0.829	-0.124	-0.211	0.296	-0.114	1.13
CAAACTAGGTCAAAGGACAGTGAAAGGCGACGTA	3.9	3.01	0.388	2.12	0.744	5.51	10.3	8.88	8.82	10.4	8	8.6	4.51	2.88	1.45	0.371	2.48	0.774	3.99
ATATGTAGGTTAGCGTCATTCAGAAAGTAGGGAA	0.121	0.529	-0.273	0.174	0.215	2.81	4.14	3.23	1.36	2.32	6.57	6.84	1.38	0.87	-0.0758	0.0634	-0.121	0.244	0.594
CGAACTAGGTCAAAGGACAGTTAAAGGCGACGTA	4.01	2.69	0.333	1.95	-0.158	5.58	10.5	8.8	7.97	9.57	7.76	8.44	1.12	2.07	1.32	0.165	2.42	0.332	4
CGAACTAGGTCAAAGGACAATGAAAGGCGACGTA	3.98	2.65	0.155	1.92	-0.0883	5.61	10.3	8.49	8.29	9.41	7.79	8.35	0.575	1.69	1.5	0.00867	2.52	0.325	3.85
CGAACTAGGTCATCAGGACAGTGAAGAGGTTGGA	4.1	2.56	0.124	1.44	-0.279	5	7.71	6.43	4.15	5.72	7.93	8.18	0.121	1.34	1.32	0.123	2.27	0.72	3.9
CGAACTAGGTCAAAGGAAAGTGAAAGGCGACGTA	3.12	1.88	-0.168	1.2	-0.265	4.7	8.32	7.07	5.62	7.13	7.92	8.23	1.64	0.636	0.854	-0.0237	1.65	0.526	3.55
CGAACTAGGTCAGAGGACAGTGAAAGGCGACGTA	1.21	0.781	-0.404	0.187	-0.968	3.61	8.37	6.52	6.22	7.35	7.39	7.68	-0.191	1.33	0.248	-0.238	0.823	-0.0193	3.36
CGAACTAGGTCACCAGGACAGCGAAGAGGTTGGA	3.93	2.11	-0.245	1.55	-0.88	4.91	8.61	6.98	4.85	6.78	7.82	8.67	0.871	2.15	1.34	-0.232	2.32	0.196	4.21
CGCACTAGGTCAAAGGACAGTGAAAGGCGACGTA	4.07	2.88	0.082	1.83	-0.151	5.48	10.1	8.55	8.13	8.98	7.3	8.16	0.801	0.993	1.27	0.0363	2.25	0.165	3.84
CGAACTATGTCACCAGGACAGTGAAGAGGTTGGA	0.32	0.0175	-0.0452	-0.257	-0.182	1.17	1.5	1.26	0.318	0.775	4.52	3.71	0.886	0.475	-0.0276	-0.042	0.322	0.192	0.847
